Hit rate of the full screen: of about 69,000 compounds, about 8,600 (12%) showed an effect of 50% or more. The list comes from a sample in which strong results are over-represented; it also holds similar structures and randomly drawn compounds.
Test system: Plasmodium berghei
Assay: Screen against P. berghei liver stage (PbLuc), transformed with Luciferase, at 10uM
Type: functional, HepG2
Details: tested at 10 uM

SMILES	INHIBITION [%]
NS(=O)(=O)NCc1cc(-c2ccc(C(F)(F)F)cc2)n[nH]1	57.5
Cc1ccc(CN2CCc3c(C(=O)N(C)C)nn(C)c3C2)s1	8.47
Cn1c(C2CC2)nc2c1CCN(CC(=O)NC1CCCCNC1=O)C2 (centres undefined)	52
CC(C)NC(=O)N1CCCC2(CCN(c3ccsc3)C2=O)C1 (centres undefined)	-4.82
O=C(NCCc1cnccn1)C1(N2CCCCC2)Cc2ccccc2C1	43.7
CCc1cc(N(C)Cc2[nH]nc3c2CCC3)nc(N2CCOCC2)n1	51.1
COCc1ccccc1CNC(=O)CNc1ccccc1C(C)=O	-1.79
COc1ccc(N2CCC(N(C)C(C)C(=O)N(C)C)CC2)cc1 (centres undefined)	45.3
CCC[C@@H]1CN(Cc2cc(OC)c3c(c2)OCO3)C[C@H]1C(=O)O	39.4
CC(Sc1n[nH]c(-c2ccc3c(c2)CCC3)n1)C(N)=O (centres undefined)	-56.1
CCC=C(C)C(=O)NCc1ccnc(OC)c1	42.3
Clc1cncc(N2CCCC2c2nnc3n2CCCCC3)n1 (centres undefined)	-22.4
Cc1csc(NC(=O)C2(C)CN(C)CCO2)n1 (centres undefined)	12.235
CC(C)c1nc2n(n1)CC(Nc1ncnc3ccccc13)CC2 (centres undefined)	80.5
O=C1CN([C@@H]2CC[C@@H](NS(=O)(=O)c3ccccc3)[C@H]2O)CCN1	4.5
O=C(O)c1cccc(CN2CCCC(Cc3ccn[nH]3)C2)c1 (centres undefined)	-0.05
c1ccc(CO[C@H]2CO[C@@]3(CCN(Cc4ccoc4)C3)C2)nc1	14.2
CCc1nc(C2CCCN(C(=O)c3ccc(Cl)cc3)C2)no1 (centres undefined)	23.4
CC(C)c1nnsc1CNC(=O)C1CCN(C(=O)C2CC2)CC1	14.9
Cn1cc2ncn([C@H]3CCN(Cc4ccccc4)C3)c(=O)c2n1	-25.1
CC(C)CNC(=O)CNC(=O)Nc1cccc(Cl)c1-n1cccn1	-29.2
COC[C@@H]1CCC[C@@]12CN(Cc1ccc(C)s1)CCO2	14.1

SMILES	INHIBITION [%]
CCOc1c(OC)cc(C=Cc2ncc(C(=O)NC)s2)cc1OC	52.6
Cn1cc(C(=O)N2CCCC(C(=O)CCc3ccccc3)C2)cn1 (centres undefined)	10.7
COc1ccc(N2CCC(NC(=O)c3sccc3C)CC2)cc1	45
Cc1nc(CN2CCCC(N(C)CC3(O)CCCCC3)C2)no1 (centres undefined)	-3.2
CN(CCOc1cccc(S(C)(=O)=O)c1)CC(F)F	31.1
CCC1=N[C@@]2(CC[C@@H]3CN(C(=O)NCC4CCCCC4)C[C@@H]32)C(=O)N1	47.4
CC(C)C(C)NC(=O)Nc1ccc(CS(=O)(=O)C(C)C)cc1 (centres undefined)	-4.68
COCCn1ccc2c(cnc3nc(SC)nn32)c1=O	38.4
CCn1cnnc1C1CCN(C(=O)c2cnc(C)s2)CC1	27.6
Cc1c(CC(C#N)C(=O)Nc2cccc(O)c2)cnn1C (centres undefined)	20.4
CSC(C)C(=O)N(C)C1CCN(c2ccc(Cl)cc2)CC1 (centres undefined)	35.5
CCc1nc(C2CCCN2CC(=O)N2CCc3ccccc32)no1 (centres undefined)	23.5
CNC(=O)C1Cn2ccnc2C2(CCN(Cc3ccncc3)CC2)O1 (centres undefined)	36.9
NCC1CN(c2nc(-c3cccnc3)nc3c2CCNCC3)CCO1 (centres undefined)	7.43
CC(C)CNC(=O)[C@H]1C[C@H]2CN(Cc3cccnc3)C[C@@H]1O2	65.9
O=C(c1cccnc1O)N1CCOC(Cc2cccc(C(F)(F)F)c2)C1 (centres undefined)	31.7
O=C(CCNCc1cccc(O)c1)N1CCc2sccc2C1	81.2
Cc1ccc(CN2CCN(c3nc4c(s3)c(C)nn4C)C(C)C2=O)cc1 (centres undefined)	78
CN1[C@H](CN2CCCC2)C[C@@H]2CN(Cc3ccoc3)CC[C@@H]21	-14.3
CCOc1ccnc(N2CCN(C(=O)c3ccc(C#N)cc3)CC2)n1	36.1
COC(=O)c1cc(OC)ccc1NCC(=O)NCC(=O)N1CCCC1	2.03
O=C(C(c1ccccc1)S(=O)(=O)c1ccccn1)N1CCCCC1 (centres undefined)	24.7

SMILES	INHIBITION [%]
CCN1CCCc2cc(CN3CCc4nc(C)[nH]c(=O)c4C3)ccc21	15.1
CN(C(=O)CN1CCC(NC(=O)c2cccs2)CC1)c1ccccc1	16.9
CN(CCO)C[C@@H]1CN(C(=O)c2cccc(OC(F)F)c2)C[C@@H]1CO	3.19
O=C(c1cnccn1)N1CCN2C[C@H](Oc3cccnc3)C[C@H]2C1	15.6
COCCN(C)C[C@@H]1CN(C(=O)c2ccc(C)cc2)C[C@@H]1CO	-18.9
CC(C)(C)c1cc(CN2C[C@@H]3CC[C@H]2CN(Cc2ccccn2)C3)n[nH]1	-2.73
O=C(c1ccncc1)N1CCC2(CC1)CC(Oc1cccnc1)CO2 (centres undefined)	35.8
Cc1cc(S(=O)(=O)NCC(C)(C)N)c(F)cc1F	48.8
CNC(=O)CN1CCC(NC(=O)Cc2ccc3c(c2)OCCO3)CC1	-53.2
Cc1cc(C)n(CC2CCCN2C(=O)c2ccc3ccccc3n2)n1 (centres undefined)	21
Cc1[nH]ncc1C(C)NCc1cccnc1 (centres undefined)	14.3
COc1cc(C(=O)N2CCCC2c2noc(C(C)C)n2)on1 (centres undefined)	-2.143
Cc1cc(CC(C)NC(=O)Cc2cc(F)ccc2C)[nH]n1 (centres undefined)	73
Cc1nc(C2CN(Cc3ccc(F)cc3Br)CCO2)no1 (centres undefined)	11.8
O=C(CCN1CCOC1=O)Nc1cnn(-c2ccccc2Cl)c1	13.3
COCCn1c2c(ccc1=O)CCN(C(=O)Cc1cccs1)CC2	-14.2
Cn1ccnc1CN1CCc2ncnc(N3CCCC(C#N)C3)c2CC1 (centres undefined)	11.3
O=C([C@@H]1CCCO1)N1CCN(Cc2ccncc2)c2ncccc2C1	40.3
CCn1nc(C)c(CCNC(=O)C2CCCN(CC(N)=O)C2)c1C (centres undefined)	18.8
Cc1nccn1CCC1CCN(c2ccncn2)CC1	35.8
COCc1nc2ncc3c(=O)n(-c4ccccc4OC)ccc3n2n1	66.9
CC(CC(=O)NCCS(N)(=O)=O)C1CCCCC1 (centres undefined)	16

SMILES	INHIBITION [%]
Cc1ccc(C(=O)N2C[C@@H]3CCCO[C@@H]3[C@H](N(C)Cc3ccco3)C2)o1	-7.59
CN(Cc1ccccc1)CC1(O)CCCN(Cc2ccc(F)cc2)C1=O (centres undefined)	31.1
CN(CC(O)CO)c1nc(-c2cccnc2)nc2c1CCNC2 (centres undefined)	26.1
CC(C)COc1ccccc1C(N)CC(C)C (centres undefined)	30.9
CC(NCc1ccc(C(N)=O)cc1)c1ccc(Cl)c(Cl)c1 (centres undefined)	-29.2
Cc1nn(C)c2nc(NC(C)c3nnn[nH]3)sc12 (centres undefined)	1.24
COc1ccc2c(c1)CCCN(C(=O)NCC1CCCO1)C2 (centres undefined)	37.4
CN(C)C(=O)CN1CCC2(CCN(CC3CC3)CC2)C1=O	28.4
O=C(CCCNc1ncccn1)N1CCCC(n2ccnc2)C1 (centres undefined)	-17.6
CNC(=O)CN1CCCC(Cc2ccccc2OC)C1 (centres undefined)	59
CCN1CC2(CCN(CCOCCO)CC2)CC(c2ccccc2)C1=O (centres undefined)	7.84
Cc1cccc(CN(Cc2ccccn2)Cc2ncc(C(C)(C)C)o2)c1	71.5
Cc1n[nH]c(C)c1CCC(=O)NCC1COc2ccccc2C1 (centres undefined)	52.6
CC1=CC(C)(C)N(CN2C(=O)c3ccccc3C2=O)c2ccc(C)cc21	67.4
Cc1cccnc1Nc1nccc(C2CN(CC(N)=O)C2)n1	-4.51
CN1CC(C(=O)NCc2ccc(Br)cc2F)CC1=O (centres undefined)	-18.5
CC(=O)Nc1nc(C2CCN(C(C)=O)CC2)cs1	27.9
COc1ccc(C(=O)Nc2c(C)nn(C(C)C)c2C)cc1	10
CC(=O)NCCNC(=O)CN1CCOC(Cn2cccn2)C1 (centres undefined)	9.29
CN(C)Cc1ccc(C(=O)N2CCCC(n3cccn3)C2)cc1 (centres undefined)	61.9
Nc1nc(CCCNC(=O)c2ccc(C3CCCNC3)cc2)cs1 (centres undefined)	-3.58
CC(C)(C)c1cn(C2CCN(C(=O)c3cnccn3)CC2)nn1	61.1

SMILES	INHIBITION [%]
O=C(CCn1ccc2cc(Br)ccc21)NC[C@@H]1CCCN2CCCC[C@H]12	49
Cc1noc(NC(=O)c2ccc(Br)cc2)n1	91.5
O=C(NCCNc1ncccn1)N1CCN(c2nccs2)CC1	-14.6
COCC1CCN(S(=O)(=O)c2ccc(C(=O)NCC(F)F)cc2)C1 (centres undefined)	10.6
Cc1nc(C)c(S(=O)(=O)NC(=O)c2ccsc2)s1	21.8
CCOC(=O)C1CCN(c2nccc(-n3nc(C)cc3C)n2)CC1	-79.8
O=C(c1ccc(F)cc1)N1C[C@@H]2CCN(c3cccnc3)C[C@@H]2C1	43.9
Cc1nc(C)c(C(=O)NCc2nc3cccc(C)c3n2C)o1	88.8
COCC(=O)N1CCCC2(CCN(CCN3CCCC3)CC2)C1	-12.1
CC(C)C(NC(=O)Nc1ccc(F)cc1)C(=O)N(C)C (centres undefined)	18.7
c1nc(CN2CCC3(CC2)COCCN3CC2CC2)c[nH]1	-2.17
CC(=O)N1N=C(c2ccccc2)OC1C(=O)N(C)CCc1ccccc1 (centres undefined)	38.2
COc1ccccc1CN1CCC(c2nn(CCN)c3nccnc23)C1 (centres undefined)	52
CCc1cc(O)nc(C2CCCN2C(=O)COC)n1 (centres undefined)	30.8
O=C1O[C@@H]2CN(c3ncccn3)C[C@@H]2N1CCCc1ccc(F)cc1	83.8
Cc1oncc1C(=O)N[C@@H]1CN(Cc2ccco2)C[C@@H]2CCCO[C@@H]21	0.453
CN(C)C(=O)CO[C@@H]1CN(Cc2ccccc2F)[C@@H]2CCCO[C@@H]21	-1.83
CCn1c(C)nnc1SCCNc1cc(COC)ncn1	8.51
CC(NCCn1cccn1)c1ccccc1F (centres undefined)	27.9
COc1cccc(C(=O)N(C)C(C)c2c(C)n[nH]c2C)c1OC (centres undefined)	12.6
Cc1cccc(-c2nc(CNC3CCc4ncnn4C3)no2)c1 (centres undefined)	23.7
